From PubChem BioAssay
PPARg SRC1 recr: promotes SRC-1 coactivator recruitment by human PPARgamma | P37231 | PPARgamma-SRC-1 coactivator recruitment biochemical assay | activation, % at 8 µM | 200,000 tested, 0.41% active; in the data active means activation above about 19%
Target sequence (P37231 whole entry, looked up): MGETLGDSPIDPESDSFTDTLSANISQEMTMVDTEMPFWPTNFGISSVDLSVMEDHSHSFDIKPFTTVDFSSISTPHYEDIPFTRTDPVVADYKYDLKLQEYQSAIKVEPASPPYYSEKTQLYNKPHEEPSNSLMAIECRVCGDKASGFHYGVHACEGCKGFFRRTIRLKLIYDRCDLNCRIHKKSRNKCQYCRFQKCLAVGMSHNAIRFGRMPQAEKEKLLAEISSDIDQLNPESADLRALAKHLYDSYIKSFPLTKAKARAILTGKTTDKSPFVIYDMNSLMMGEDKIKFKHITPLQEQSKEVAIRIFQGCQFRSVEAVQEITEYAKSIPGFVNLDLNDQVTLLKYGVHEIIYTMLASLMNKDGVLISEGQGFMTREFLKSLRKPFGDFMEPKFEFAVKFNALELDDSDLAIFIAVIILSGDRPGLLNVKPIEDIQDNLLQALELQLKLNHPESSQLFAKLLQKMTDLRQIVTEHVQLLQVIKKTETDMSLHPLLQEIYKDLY
TR-FRET SRC-2 ct: counter-screen for PPARgamma SRC-2 recruitment agonists: TR-FRET artefact. stronger effect = higher value. 200,000 tested, 0.4% active. TR-FRET ratio at 8 µM
SRC3 TRFRET art: flags TR-FRET format artefacts in PPARgamma SRC-3 recruitment agonist screen; 99,000 tested, 0.39% active; TR-FRET ratio at 8 µM; TR-FRET artefact counter-screen, PPARgamma/SRC-3 format; stronger effect = higher value
SRC1 TRFRET art: counter-screen for PPARgamma SRC-1 recruitment agonists: TR-FRET artefact | TR-FRET detection artefact counter-screen, emission ratio; stronger effect = higher value | TR-FRET ratio at 8 µM | 99,000 tested, 0.34% active; in the data active means TR-FRET ratio above about 2300
PPARg SRC3 recr: promotes SRC-3 coactivator recruitment by human PPARgamma; activation, % at 8 µM; biochemical PPARgamma/SRC-3 coactivator recruitment assay; 200,000 tested, 0.26% active; P37231; in the data active means activation above about 23%
PPARg SRC-2 ag: agonists of SRC-2 recruitment by human PPARgamma; P37231; PPARgamma LBD-SRC-2 recruitment, biochemical; activation, % at 8 µM; 200,000 tested, 0.34% active; AID 1032; in the data active means activation above about 22%
Of the large screens only hits and unclear results are named; the others gave an inactive call. The list is not random: actives were taken first. Their share in the collection is about 0.84%. Unless noted, no stated cut-off is given here; in the data, active means TR-FRET ratio above about 2000; inactive means the rest.

Cc1ccc(C)c(NC(=O)CS(=O)(=O)c2cccc3nsnc23)c1	none
COc1ccccc1OCCNC(=O)Cc1ccc(Cl)c(Cl)c1	none
O=C(Nc1nc(-c2ccc(S(=O)(=O)N3CCOCC3)cc2)cs1)c1ccccc1	TR-FRET SRC-2 ct 2397 (no result: SRC3 TRFRET art, SRC1 TRFRET art)
Cc1cc(=O)c2cc(Cl)ccc2[nH]1	none (no result: SRC3 TRFRET art, SRC1 TRFRET art)
COc1ccc(NS(=O)(=O)c2cc(NC(=O)Cn3cnc4c3c(=O)n(C)c(=O)n4C)ccc2C)cc1	none
CC(/C=N/NC(=O)NC1CCCCC1)=C\c1ccccc1	TR-FRET SRC-2 ct 2081
O=C(CCCCCN1C(=O)c2cccc3cccc(c23)C1=O)NCCO	none
COc1cnn(-c2ccccc2)c(=O)c1N(C)C	PPARg SRC3 recr 25.8 (no result: SRC3 TRFRET art, SRC1 TRFRET art)
Cc1ccsc1/C=C1\SC(N2CC(C)OC(C)C2)=NC1=O (stereo unspecified)	none
CCCC1O[C@@H]2C[C@H]3[C@@H]4CCC5=CC(=O)C=C[C@]5(C)[C@H]4[C@@H](O)C[C@]3(C)[C@]2(C(=O)CO)O1 (stereo partly specified)	none
O=c1c2c(-c3cccs3)csc2ncn1-c1ccccc1	none (no result: SRC3 TRFRET art, SRC1 TRFRET art)
CCOC12NC(=O)CC(=O)N1C(c1ccccc1)=CS2 (stereo unspecified)	SRC3 TRFRET art 2220
CN(C)CCCN(C(=O)c1ccc(N2C(=O)CCC2=O)cc1)c1nc2c(F)cccc2s1	PPARg SRC1 recr 22
COc1ccc(-c2cc(-c3ccccc3)c(C#N)c(SCC(=O)Nc3ncc(C)s3)n2)cc1	SRC3 TRFRET art 2402
O=C(Cn1cnc2scc(-c3cccc([N+](=O)[O-])c3)c2c1=O)NCc1ccco1	none
COc1ccc(Nc2ccc(Nc3ccc(OC)cc3)nn2)cc1	SRC1 TRFRET art 2360
COc1ccc(C(=O)CSc2nnc(-c3ccc(S(=O)(=O)N4CCOCC4)cc3)o2)cc1	PPARg SRC1 recr 25 (no result: SRC3 TRFRET art, SRC1 TRFRET art)
Cc1cccc(NC(=O)c2sc3nc(-c4ccc(F)cc4)cn3c2C)n1	PPARg SRC1 recr 36 (no result: SRC3 TRFRET art, SRC1 TRFRET art)
CCOc1ccccc1CN1CCN(Cc2nc3c(s2)CCCC3)CC1CCO (stereo unspecified)	none
CC(C)(C)C(=O)CSc1nnc(Nc2ccccc2)s1	none
O=C(N/N=C/C(Br)=C/c1ccccc1)NC1CCCCC1	none
NNC1=N[C@H]2CS(=O)(=O)C[C@H]2S1	none
Cc1oc(-c2cccc(Cl)c2)nc1CN1CCC(C(=O)N2CCN(c3ccccc3F)CC2)CC1	SRC1 TRFRET art 2346
O=C(O)C1CCC(Cn2c(SCc3cc(=O)n4cc(Br)ccc4n3)nc3ccsc3c2=O)CC1 (stereo unspecified)	SRC3 TRFRET art 2459
CCOC(=O)c1sc2nccc(N(C)C)c2c1N=CN(C)C	PPARg SRC3 recr 27 (no result: SRC3 TRFRET art, SRC1 TRFRET art)
O=C(CSc1nnc(C2CC2)n1-c1ccccc1)NCCc1ccc(F)cc1	TR-FRET SRC-2 ct 2046, PPARg SRC-2 ag 22.5 (no result: SRC3 TRFRET art, SRC1 TRFRET art)
O=C(Cc1ccccc1)NC(NCCc1ccccc1)C(Cl)(Cl)Cl (stereo unspecified)	none (no result: SRC3 TRFRET art, SRC1 TRFRET art)
O=C(Nc1nc2c(cc3c4c(cccc42)CC3)s1)c1ccccc1Cl	TR-FRET SRC-2 ct 1981, SRC3 TRFRET art 2115
CC(=O)Nc1ccc(Br)c2ccccc12	TR-FRET SRC-2 ct 2043, SRC3 TRFRET art 2311, SRC1 TRFRET art 2333
COc1ccccc1-c1cc(N)n[nH]1	none (no result: SRC3 TRFRET art, SRC1 TRFRET art)
COc1cccc(CSc2nc3cc4c(cc3cc2C)OCCO4)c1	SRC3 TRFRET art 2784
N#Cc1ccccc1NC(=O)c1ccccc1OCC(=O)Nc1ccc2c(c1)oc1ccccc12	TR-FRET SRC-2 ct 2662 (no result: SRC3 TRFRET art, SRC1 TRFRET art)
OCC#CCSc1nnc(-c2ccc(Br)cc2)o1	none (no result: SRC3 TRFRET art, SRC1 TRFRET art)
Cc1n[nH]c(C)c1S(=O)(=O)N(CC(=O)Nc1ccc2c(c1)OCCO2)c1ccc(C(C)C)cc1	PPARg SRC-2 ag 24 (no result: SRC3 TRFRET art, SRC1 TRFRET art)
CCN(CC)S(=O)(=O)c1cccc(NC(=O)COC(=O)c2n[nH]c(=O)c3ccccc23)c1	PPARg SRC1 recr 22
CC(=O)c1sc(NC(=O)c2ccc(C(C)(C)C)cc2)nc1C	TR-FRET SRC-2 ct 1990, SRC3 TRFRET art 2151
CCOC(=O)c1[nH]c2ccc(C)cc2c1N	none
CCCC(=O)N1N=C(c2ccccc2)CC1c1cn(C)c2ccccc12 (stereo unspecified)	none
